# Results as given in ChEMBL document CHEMBL3988442, “University of Dundee, Small-Polar-MMV Screening Library” (2021).
# Biological target: T1, Tyrosyl-tRNA synthetase, putative (Trypanosoma cruzi (strain CL Brener)) (UniProt Q4DSP6)
# T1 sequence (whole entry): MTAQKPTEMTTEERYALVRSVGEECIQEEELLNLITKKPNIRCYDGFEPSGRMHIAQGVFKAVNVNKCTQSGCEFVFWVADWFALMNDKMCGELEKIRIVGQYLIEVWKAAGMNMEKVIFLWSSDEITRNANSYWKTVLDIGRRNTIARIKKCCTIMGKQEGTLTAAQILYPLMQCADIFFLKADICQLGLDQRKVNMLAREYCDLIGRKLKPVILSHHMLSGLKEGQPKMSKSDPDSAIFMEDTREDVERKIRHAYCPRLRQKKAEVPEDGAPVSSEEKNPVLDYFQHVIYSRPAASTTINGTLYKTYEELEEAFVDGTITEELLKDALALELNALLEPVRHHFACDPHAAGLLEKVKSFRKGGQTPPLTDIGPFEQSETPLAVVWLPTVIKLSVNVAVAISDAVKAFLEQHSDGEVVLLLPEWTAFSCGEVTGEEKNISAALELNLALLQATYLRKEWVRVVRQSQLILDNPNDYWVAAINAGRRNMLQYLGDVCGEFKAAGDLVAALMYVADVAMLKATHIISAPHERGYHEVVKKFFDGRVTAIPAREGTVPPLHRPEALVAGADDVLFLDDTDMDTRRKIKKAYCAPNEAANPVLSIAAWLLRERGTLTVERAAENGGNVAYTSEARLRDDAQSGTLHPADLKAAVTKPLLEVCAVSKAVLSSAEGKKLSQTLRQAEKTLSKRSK
# Assay: Trypanosoma cruzi tyrosyl tRNA synthetase (TcYRS) SOP
# Format: functional
# Set-up: scale not given: direction of the effect not stated beside the values
# Settings: 30 µM
row,Structure (SMILES),Percent Effect
1,CN1CC(=O)N(c2cnn(C)c2)CC12CCN(Cc1ccccc1)C2 (stereo not drawn),8.64%
2,NC(=O)C(CNC(=O)Cc1ccc(F)cc1)Cc1ccc(F)cc1 (stereo not drawn),0%
3,O=C(N1CCOCC1)N1CCc2ncnc(NC3CC3)c2CC1,6.1%
4,Cn1cccc1C(=O)N1CCn2cc(CNC(=O)CC3CC3)nc2C1,16.7%
5,Clc1cc(CN2CCCC2Cn2cncn2)c2ncccc2c1 (stereo not drawn),6.1%
6,CCc1nnc2n1CCN(Cc1csc(-c3cnn(C)c3)n1)C2,0%
7,COc1ccc(C(CNC(=O)Nc2cn[nH]c2)N2CCOCC2)cc1 (stereo not drawn),25.9%
8,Cc1nn(C)c(C)c1C1CCCN1CC(=O)Nc1ccncc1 (stereo not drawn),-11.1%
9,Cc1nn(C)c(N(C)C)c1CNC1CCc2c(F)cccc21 (stereo not drawn),17.1%
10,Cc1ccccc1C(=O)CN1C(=O)c2ccccc2CS1(=O)=O,-31.7%
11,CS(=O)(=O)N1CCC(C(=O)NC(Cc2ccsc2)c2ccccn2)CC1 (stereo not drawn),9.09%
12,COc1cccc(Cc2nnc(SC3CCOC3=O)o2)c1 (stereo not drawn),8.64%
13,Cc1ccc(N2CCC3(CC2)CC(OCC(=O)N(C)C)CO3)nn1 (stereo not drawn),12.8%
14,CC(NC(=O)NCc1cccnc1N1CCCCC1)c1nccs1 (stereo not drawn),14.6%
15,CCc1ccc(NS(=O)(=O)CC2=NC(=O)n3cccc3C2=O)cc1,-12.8%
16,c1ncn(CC2CCCN(Cc3nc(C4CC4)no3)C2)n1 (stereo not drawn),13.9%
17,N#Cc1ccc(C(=O)N2CCC3(CC2)C(=O)Nc2ccccc23)cn1,18.5%
18,Cc1ccc(-c2nc(CNCCn3cccn3)cs2)o1,4.88%
19,Cc1cnc2n(c1=O)CC(C(=O)Nc1ccccc1Cl)CS2 (stereo not drawn),0%
20,CCn1c(N)nc2cc(C(=O)NCCc3ccccc3C)cnc21,17.5%

row,Structure (SMILES),Percent Effect
1,O=C(NCCCN1CCCC1)c1n[nH]c(=O)c2ccccc12,12.2%
2,Cc1nc(CN2CCCC(NCCOCC(F)(F)F)C2)no1 (stereo not drawn),8.86%
3,O=C1C[C@H]2[C@@H](CCN2C(=O)c2ccccc2)N1CCN1CCOCC1,-1.24%
4,CC(C)Oc1ncccc1CNC(=O)N1CCC(C(N)=O)C1 (stereo not drawn),7.32%
5,CNc1nc2c(c(C(=O)N3CCCC3)n1)CN(Cc1nccn1C)CC2,8.64%
6,CC(C)NC(=O)c1sccc1N(C)S(=O)(=O)c1ccc(Cl)cc1,0%
7,COc1nn(C)c2c1CCCN(C(=O)c1ccccc1)C2,1.22%
8,COCC(=O)N1CC[C@@H]2O[C@H](COCc3ccncc3)CC[C@@H]21,17.9%
9,Fc1ccc(-c2cnc(CN3CCCC3Cn3cccn3)o2)cc1 (stereo not drawn),13.9%
10,O=C(C1CC=CC1)N1CCc2c(COCc3ccncc3)cncc2C1,11.1%
11,O=C(NCC(F)(F)F)NC1CCCc2c1cnn2CCO (stereo not drawn),16.1%
12,O=C(CCOc1ccccc1)N1CCC(Nc2cccnn2)CC1,18.5%
13,Cc1cc(CN2CCN(c3ccc4nncn4n3)C(C)C2)no1 (stereo not drawn),21.9%
14,Cc1n[nH]c(C)c1C1COCCN1C(=O)Cc1cccc(F)c1 (stereo not drawn),-2.5%
15,CCC(C)(NCC(=O)Nc1ccccc1)c1nc(C)cs1 (stereo not drawn),6.17%
16,Cc1ccc(-c2nnc(CN3CCc4cnc(C)nc4C3)o2)cc1,30.5%
17,Cc1cccc2c1OCCC2NCc1c(C)nn(C)c1N(C)C (stereo not drawn),7.32%
18,CC(C#N)CSc1ccccc1NCC(=O)NCc1ccccc1 (stereo not drawn),-5%
19,O=C(Cn1cc(I)cn1)N1CCCC1,5.13%

# Biological target: Chromo domain-containing protein 1 (Saccharomyces cerevisiae (strain ATCC 204508 / S288c) (Baker's yeast)) (UniProt P32657)
# Assay: ScCHD-1 Enzyme Inhibition Assay; also: in the data most compounds retested in dose-response had high values
# Format: functional
# Set-up: scale not given: direction of the effect not stated beside the values
# Settings: 30 µM
# Chromo domain-containing protein 1 (Saccharomyces cerevisiae (strain ATCC 204508 / S288c) (Baker's yeast)), sequence (P32657 whole entry, the tested form may be a part): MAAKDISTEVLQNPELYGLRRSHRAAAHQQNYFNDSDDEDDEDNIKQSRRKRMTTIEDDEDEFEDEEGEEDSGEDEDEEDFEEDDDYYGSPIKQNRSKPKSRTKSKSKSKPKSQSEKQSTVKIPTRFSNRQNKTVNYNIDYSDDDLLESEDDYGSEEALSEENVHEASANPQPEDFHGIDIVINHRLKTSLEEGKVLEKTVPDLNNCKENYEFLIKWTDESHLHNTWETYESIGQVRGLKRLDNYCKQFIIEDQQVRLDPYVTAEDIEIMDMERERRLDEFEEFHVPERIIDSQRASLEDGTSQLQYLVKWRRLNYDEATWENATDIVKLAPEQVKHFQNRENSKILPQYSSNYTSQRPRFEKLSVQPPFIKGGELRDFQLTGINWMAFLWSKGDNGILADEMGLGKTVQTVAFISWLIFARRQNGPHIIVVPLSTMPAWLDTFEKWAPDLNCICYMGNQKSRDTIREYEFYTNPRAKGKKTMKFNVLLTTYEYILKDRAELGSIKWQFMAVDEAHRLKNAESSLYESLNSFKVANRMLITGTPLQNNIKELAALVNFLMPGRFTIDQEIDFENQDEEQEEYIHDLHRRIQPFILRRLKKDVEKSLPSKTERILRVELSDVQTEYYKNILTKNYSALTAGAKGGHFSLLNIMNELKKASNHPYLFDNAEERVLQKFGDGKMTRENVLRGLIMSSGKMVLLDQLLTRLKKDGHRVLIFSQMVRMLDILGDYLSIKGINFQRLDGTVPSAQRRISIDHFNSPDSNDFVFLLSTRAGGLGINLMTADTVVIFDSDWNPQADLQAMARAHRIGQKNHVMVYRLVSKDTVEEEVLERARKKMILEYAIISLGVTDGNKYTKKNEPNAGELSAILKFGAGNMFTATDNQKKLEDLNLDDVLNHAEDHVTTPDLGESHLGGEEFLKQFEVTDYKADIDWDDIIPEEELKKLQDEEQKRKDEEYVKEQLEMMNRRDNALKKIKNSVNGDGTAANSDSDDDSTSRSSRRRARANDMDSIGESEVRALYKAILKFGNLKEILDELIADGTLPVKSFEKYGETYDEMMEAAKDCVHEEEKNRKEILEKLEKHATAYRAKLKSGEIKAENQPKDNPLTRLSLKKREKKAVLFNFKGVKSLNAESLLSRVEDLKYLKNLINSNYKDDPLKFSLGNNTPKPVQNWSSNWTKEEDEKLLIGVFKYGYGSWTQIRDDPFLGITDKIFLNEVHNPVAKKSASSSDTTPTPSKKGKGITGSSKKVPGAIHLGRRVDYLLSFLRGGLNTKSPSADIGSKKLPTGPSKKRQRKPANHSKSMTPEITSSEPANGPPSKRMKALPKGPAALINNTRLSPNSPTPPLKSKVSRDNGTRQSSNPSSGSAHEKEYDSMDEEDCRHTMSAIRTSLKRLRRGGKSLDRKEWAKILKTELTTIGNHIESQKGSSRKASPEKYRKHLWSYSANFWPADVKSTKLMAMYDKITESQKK
row,Structure (SMILES),Percent Effect
1,CN1CC(=O)N(c2cnn(C)c2)CC12CCN(Cc1ccccc1)C2 (stereo not drawn),-4.55%
2,NC(=O)C(CNC(=O)Cc1ccc(F)cc1)Cc1ccc(F)cc1 (stereo not drawn),-3.68%
3,O=C(N1CCOCC1)N1CCc2ncnc(NC3CC3)c2CC1,0.83%
4,Cn1cccc1C(=O)N1CCn2cc(CNC(=O)CC3CC3)nc2C1,-6.08%
5,Clc1cc(CN2CCCC2Cn2cncn2)c2ncccc2c1 (stereo not drawn),-2.39%
6,CCc1nnc2n1CCN(Cc1csc(-c3cnn(C)c3)n1)C2,0.402%
7,COc1ccc(C(CNC(=O)Nc2cn[nH]c2)N2CCOCC2)cc1 (stereo not drawn),-20.4%
8,Cc1nn(C)c(C)c1C1CCCN1CC(=O)Nc1ccncc1 (stereo not drawn),4.66%
9,Cc1nn(C)c(N(C)C)c1CNC1CCc2c(F)cccc21 (stereo not drawn),-6.66%
10,Cc1ccccc1C(=O)CN1C(=O)c2ccccc2CS1(=O)=O,14.8%
11,CS(=O)(=O)N1CCC(C(=O)NC(Cc2ccsc2)c2ccccn2)CC1 (stereo not drawn),-8.15%
12,COc1cccc(Cc2nnc(SC3CCOC3=O)o2)c1 (stereo not drawn),-2.72%
13,Cc1ccc(N2CCC3(CC2)CC(OCC(=O)N(C)C)CO3)nn1 (stereo not drawn),2.16%
14,CC(NC(=O)NCc1cccnc1N1CCCCC1)c1nccs1 (stereo not drawn),-7.32%
15,CCc1ccc(NS(=O)(=O)CC2=NC(=O)n3cccc3C2=O)cc1,3.49%
16,c1ncn(CC2CCCN(Cc3nc(C4CC4)no3)C2)n1 (stereo not drawn),-1.7%
17,N#Cc1ccc(C(=O)N2CCC3(CC2)C(=O)Nc2ccccc23)cn1,-4.78%
18,Cc1ccc(-c2nc(CNCCn3cccn3)cs2)o1,1.79%
19,Cc1cnc2n(c1=O)CC(C(=O)Nc1ccccc1Cl)CS2 (stereo not drawn),-1.89%
20,CCn1c(N)nc2cc(C(=O)NCCc3ccccc3C)cnc21,-12.1%

row,Structure (SMILES),Percent Effect
1,O=C(NCCCN1CCCC1)c1n[nH]c(=O)c2ccccc12,-6.65%
2,Cc1nc(CN2CCCC(NCCOCC(F)(F)F)C2)no1 (stereo not drawn),-5.18%
3,O=C1C[C@H]2[C@@H](CCN2C(=O)c2ccccc2)N1CCN1CCOCC1,-3.6%
4,CC(C)Oc1ncccc1CNC(=O)N1CCC(C(N)=O)C1 (stereo not drawn),-0.235%
5,CNc1nc2c(c(C(=O)N3CCCC3)n1)CN(Cc1nccn1C)CC2,-2.56%
6,CC(C)NC(=O)c1sccc1N(C)S(=O)(=O)c1ccc(Cl)cc1,-5.6%
7,COc1nn(C)c2c1CCCN(C(=O)c1ccccc1)C2,-2.72%
8,COCC(=O)N1CC[C@@H]2O[C@H](COCc3ccncc3)CC[C@@H]21,-0.872%
9,Fc1ccc(-c2cnc(CN3CCCC3Cn3cccn3)o2)cc1 (stereo not drawn),-1.62%
10,O=C(C1CC=CC1)N1CCc2c(COCc3ccncc3)cncc2C1,-4.36%
11,O=C(NCC(F)(F)F)NC1CCCc2c1cnn2CCO (stereo not drawn),105%
12,O=C(CCOc1ccccc1)N1CCC(Nc2cccnn2)CC1,-5.39%
13,Cc1cc(CN2CCN(c3ccc4nncn4n3)C(C)C2)no1 (stereo not drawn),-10.9%
14,Cc1n[nH]c(C)c1C1COCCN1C(=O)Cc1cccc(F)c1 (stereo not drawn),-1.14%
15,CCC(C)(NCC(=O)Nc1ccccc1)c1nc(C)cs1 (stereo not drawn),2.11%
16,Cc1ccc(-c2nnc(CN3CCc4cnc(C)nc4C3)o2)cc1,-10.7%
17,Cc1cccc2c1OCCC2NCc1c(C)nn(C)c1N(C)C (stereo not drawn),-18.2%
18,CC(C#N)CSc1ccccc1NCC(=O)NCc1ccccc1 (stereo not drawn),-1.42%
19,O=C(Cn1cc(I)cn1)N1CCCC1,-2.75%
